High-throughput results (PubChem BioAssay)
mcGAS MS inh – blocks mouse cGAS cGAMP production; recombinant mouse cGAS, cGAMP by RapidFire MS; inhibition, % at 12.5 µM; hit rate 0.18% among 130,000; Q8C6L5;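 active = inhibition of cGAS enzyme activity at or above 60%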;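 note: enzyme stimulated by 45 bp dsDNA with ATP and GTP substrates; cGAMP share of summed cGAMP plus half ATP and half GTP signals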
Target sequence (Q8C6L5 whole entry, looked up): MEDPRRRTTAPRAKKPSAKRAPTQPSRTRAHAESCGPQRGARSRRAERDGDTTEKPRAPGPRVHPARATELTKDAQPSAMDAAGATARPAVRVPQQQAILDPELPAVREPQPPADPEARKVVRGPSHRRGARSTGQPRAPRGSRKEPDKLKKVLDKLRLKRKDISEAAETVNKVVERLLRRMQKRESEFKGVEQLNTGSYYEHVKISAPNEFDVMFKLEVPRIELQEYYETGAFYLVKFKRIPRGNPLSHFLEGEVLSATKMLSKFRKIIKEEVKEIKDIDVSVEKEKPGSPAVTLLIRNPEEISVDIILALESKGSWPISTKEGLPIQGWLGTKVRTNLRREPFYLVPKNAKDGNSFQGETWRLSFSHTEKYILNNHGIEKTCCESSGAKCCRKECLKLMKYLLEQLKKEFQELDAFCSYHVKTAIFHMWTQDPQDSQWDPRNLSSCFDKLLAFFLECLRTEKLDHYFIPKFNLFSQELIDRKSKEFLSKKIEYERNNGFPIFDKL
Active calls of the source: *; ! = not active in a repeat. Only a selection was taken, and hits are over-represented in it overall.

SMILES	mcGAS MS inh
CC(C)N1CCC(N2CCNCC2)CC1	-7
COc1ccc(C(C)=O)cc1CN1C(=O)C(C)ON=C1c1ccco1 (stereo unspecified)	-6
COc1ccccc1C(=O)N1CCN(C(C(=O)NCc2cccc(C)c2)C2CCCC2)CC1 (stereo unspecified)	-5
NC(=S)N=Nc1ccc(NN=C(N)N)cc1	79*
CC1Oc2ccccc2N(Cc2ccccc2Cl)C1=O (stereo unspecified)	-15
COc1cccc(C(=O)N2CCN(C(C(=O)NCc3ccncc3)C3CCCC3)CC2)c1 (stereo unspecified)	-5
O=C1C2C3C=CC(C3)C2C(=O)N1c1ccccc1 (stereo unspecified)	-4
Cc1nc(C(=O)N(CC2CCN(C3Cc4ccccc4C3)CC2)CC2CCCO2)cs1 (stereo unspecified)	3
CC1CCCN(c2nc(N)c([N+](=O)[O-])c(NCCO)n2)C1 (stereo unspecified)	-6
O=C1C=CC2C3C(=O)N(c4ccccc4)C(=O)C3C1N2c1ccccc1 (stereo unspecified)	92*
Cc1ccc[n+](CC(=O)c2ccc(-c3ccccc3)cc2)c1C	-7
COc1ccccc1C(=O)C=Cc1ccc(C(=O)O)cc1	-12
Cc1cc(C)cc(-n2nc3c(c2N)CSC3)c1	-10
CCc1nc(C)c(-c2nc(CCc3ccccc3)no2)s1	3
O=C(NN=Cc1c(O)ccc2ccccc12)c1ccccn1	5
Cc1cccn2c(=O)c3cc(C(=O)NCC4CCCO4)sc3nc12 (stereo unspecified)	-12
Clc1ccc(C=NOCc2nnc(-c3ccccc3Br)o2)cc1Cl	-7
COc1ccc(OC)c(CNCc2c(C)nc3ccccn23)c1	-3
CCOC(=O)c1sc2nc(CNCc3ccccc3)[nH]c(=O)c2c1C	-11
Nc1nc(Nc2ccc(C(=O)N[C@H]3C[C@H]4CC[C@@H]3C4)cc2)cc(Nc2ccc3ncsc3c2)n1	-4
CC(C(=O)N1CCC2(C1)NC(=O)NC2=O)N1CCCCCC1 (stereo unspecified)	-8
COc1coc(C(=O)Nc2nc3ccccc3s2)cc1=O	15
COC(=O)C1=C(C)NC(C)=C(C(=O)OCCN)C1c1ccccc1C(F)(F)F (stereo unspecified)	-7
CCCCNC(=O)CN1CCN(CN2C(=O)NC3(CCC(C)CC3)C2=O)CC1 (stereo unspecified)	-11
CN(C)c1nc2nonc2nc1NC1CCC1	-4
SMILES	mcGAS MS inh
CN(C)C(=O)Cc1ccccc1NC(=O)NCCCn1ccnc1	94*
Cc1ccc2c(c1)c(CNC(=O)C1CNCC(=O)N1)nn2C (stereo unspecified)	64*
Cc1ccccc1CC1(CO)CCCN(C(=O)c2ccccc2N(C)C)C1 (stereo unspecified)	91*
CC(=O)Oc1ccc(CN2C(=O)C(C)(C)ON=C2c2ccc(C)cc2)cc1	87*
Cc1nc2sc(C(=O)N3CCOC(CCCC(C)C)C3)c(C)c2c(=O)[nH]1 (stereo unspecified)	-8
Cc1cccc(CN2CCN(C(=O)c3n[nH]c(=O)c4ccccc34)CC2)c1	-7
COc1ccc(N2C(=O)CC(N3CCC(c4ccc(O)cc4)CC3)C2=O)cc1Cl (stereo unspecified)	2
CCOC(=O)c1nn(-c2ccccc2Cl)c(=O)cc1OS(=O)(=O)c1ccc(CC)s1	1
Cc1noc(C)c1C(=O)Nc1cccc(OCC2CCCO2)c1 (stereo unspecified)	-5
O=C(c1n[nH]c(=O)c2ccccc12)N1CCN(S(=O)(=O)c2cccc(Cl)c2)CC1	87*
O=C(NC1CCN(C(=O)c2cc3c(s2)CCCCC3)CC1)c1cccnc1	6
CC(C)=CC(=O)N1CCC(c2cc(C(C)C)n[nH]2)CC1	-11
CN1C[N+]([O-])=C(c2ccccc2)C1(C)C	-9
CC(=O)N1CCC(N2CCN(c3ccncc3F)CC2)CC1	62*
NC(=O)n1c(O)c(C(=O)c2cccs2)c2cc(Cl)ccc21	70*
CC(C)=NNc1nc(Cl)c(C#N)c(Cl)c1Cl	75*
O=C(NCC1CC1)C1CCCN(C(=O)C2(c3ccccc3F)CC2)C1 (stereo unspecified)	-10
CN(CCc1cnn(C)c1)c1nc2nonc2nc1NCc1ccccc1	-1
OCc1cc(O)c2c(O)c3c(O)cccc3c(O[C@@H]3O[C@H](CO)[C@H](O)[C@@H](O)[C@H]3O)c2c1	-6
CC(=O)N1CCCN(c2ccncc2N)CC1	-2
O=C1Nc2ccc(Br)cc2C1=O	5
CCn1c(C)cc(O)c(C(c2cccs2)N2CCCCC2)c1=O (stereo unspecified)	63*
N#CCSc1nc(N)c(C#N)c(-c2ccc(O)cc2)c1C#N	-9
O=C(O)Cn1c[n+](CC(=O)O)c2ccccc21	-6
CC(=O)c1cc(-c2ccccc2)n(CC(=O)O)c1C	-18
SMILES	mcGAS MS inh
C=CCSc1nnc(N)s1	-7
Cn1cnc(S(=O)(=O)N2CCSc3ccc(C(F)(F)F)cc32)c1	-5
COc1cccc(C2c3cc(OC)c(OC)c(OC)c3CCN2C(=O)C(F)(F)F)c1 (stereo unspecified)	-30
N#CC(NC(=O)c1[nH]ncc1Br)c1cccc(Cl)c1 (stereo unspecified)	-17
Cc1ccccc1CN1C(=O)C(C)Sc2ccc(-c3ccco3)cc21 (stereo unspecified)	46
CC(C)c1nc(NC(=O)c2ccc(CNC(=O)C(C)(C)C)cc2)n[nH]1	77*
CN(C)C(=O)CN1CCN(C(=O)CC(c2ccccc2)c2ccccc2F)CC1 (stereo unspecified)	1
CC(Oc1ccccc1-c1cccc2cnccc12)C(N)=O (stereo unspecified)	-9
N#CC(=Cc1ccc([N+](=O)[O-])o1)c1nc(C2CC2)cs1	-16
Cc1cc(Cl)ccc1N=Cc1nc(-c2ccccc2F)oc1O	-3
Fc1ccccc1N1CCN(Cn2nc(-c3ccco3)oc2=S)CC1	-9
COc1cc([N+](=O)[O-])ccc1N=Cc1nc(-c2ccccc2F)oc1O	-11
COc1ccc2c(c1)CCCN2C(=O)C1CCN(S(=O)(=O)c2cccc(C(F)(F)F)c2)CC1	11
COCC(C)N=C1NC(=O)C(CC(=O)NCCc2ccccc2)S1 (stereo unspecified)	-9
CC1C(c2ccccc2)=[N+]([O-])C(C)(c2ccc(F)cc2)N1O (stereo unspecified)	-9
O=C(c1cc(COc2ccc3ncccc3c2)on1)N1CCCC(OCc2ccccn2)C1 (stereo unspecified)	2
CC(C)Cc1cc(-c2nn3c(-c4cccnc4)nnc3s2)n[nH]1	-5
COC(=O)CCn1c(=O)c2c(nc3n(-c4ccc(OC)cc4)c(C)cn23)n(C)c1=O	-4
CCC1(O)CC(OC2CC(N(C)C)C(OC3CC(O)C(OC4CCC(=O)C(C)O4)C(C)O3)C(C)O2)c2c(cc3c(c2O)C(=O)c2c(O)cccc2C3=O)C1C(=O)OC (stereo unspecified)	97*
Cc1ccnc(Nc2ccc(NCCNC(=O)Cc3ccccc3)nn2)c1	-6
COc1ccc(CNc2nnc(SC(C)C(=O)NC(C)(C)C)s2)cc1 (stereo unspecified)	-1
CCOc1ccc2nc3cc(N)ccc3c(N)c2c1	92*!
Fc1ccc(F)c2c1CCN(Cc1cc3n(n1)CCNC3)C2	-12
CC(C)(C)c1cc(CN2CCC(N3CCSCC3)CC2)[nH]n1	-3
O=C(C[n+]1ccc(NC(=O)c2ccccc2)c2ccccc21)c1ccccc1	64*
O=C(CN1c2cccc3cccc(c23)S1(=O)=O)c1c[nH]c2ccccc12	87*
